# From PubChem BioAssay (EPA / NIEHS)
# More than one record can exist for a structure, and the calls need not agree. The source made the active and inactive calls. The calls were made as follows: active = hit-call score of the fitted dose curve at least 0.9, where 1 is the maximum; inactive = score below 0.9.
# Read-out: Interleukin-1 alpha (IL1a), IL1A (gene 3552)
# Test: BSK_LPS_IL1a: BioMAP Diversity Plus: LPS Assay for Interleukin-1 alpha (IL1a) Biomarker Activity (AID 2283080)
# Details: primary human HUVEC with PBMC; actives raise or lower the signal
# Protocol: BSK_LPS is a cell-based, multiplexed-readout assay that uses umbilical vein endothelium and peripheral blood mononuclear cells, a human vascular primary cell co-culture, with measurements taken at 24 hours after chemical dosing in a 96-well plate.BSK_LPS_IL1a is an assay component measured in the BSK_LPS assay. It measures IL-a antibody related to regulation of gene expression using ELISA technology.Data from the assay component BSK_LPS_IL1a was analyzed into 1 assay endpoint. This assay endpoint, BSK_LPS_IL1a, was analyzed with bidirectional fitting relative to DMSO as the negative control and baseline of activity. Using a type of binding reporter, gain or loss-of-signal activity can be used to understand changes in the signaling as they relate to the gene IL1A. Furthermore, this assay endpoint can be referred to as a primary readout, because this assay has produced multiple assay endpoints where this one serves a signaling function. To generalize the intended target to other relatable targets, this assay endpoint is annotated to the cytokine intended target family, where the subfamily is interleukins.
# The levels of cell surface (or secreted, indicated by the prefix "s") biomarker endpoints were measured by ELISA. Overt cytotoxicity to cells in confluent adherent cultures (all systems other than the BT system) was assessed by measuring total protein levels using sulforhodamine B (SRB) staining in parallel cultures at the time of biomarker measurements, indicated as SRB endpoints. For proliferation assays for adherent cell types, individual cell types are cultured at sub-confluence and relative cell numbers quantified by SRB staining at time points optimized for each system (48 h: 3C and CASM3C systems; 72 h: BT and HDF3CGF systems; 96 h: SAg system). SRB was performed by staining cells with 0.1% SRB after fixation with 10% TCA and reading wells at 560 nm.Viability and proliferation of PBMC (T cells) was quantified by Alamar Blue reduction for the SAg and BT systems. For PBMC viability (referred to as PBMC Cytotoxicity within the assay endpoint names), cells were plated (75,000/well in a 96-well plate) and then chemical samples added for 1 h before addition of activators, SEB and TSST-1 (20 ng/mL final concentration each). Cells were incubated for 90 h. Then, Alamar Blue (20 uL/well) (Invitrogen, Cat DAL1100) was added for 6 h, and the plates were read with a fluorescence microplate reader at 546/580 nm (excitation/emission). For PBMC proliferation, cells were plated and activated as above but incubated for only 16 h prior to addition of Alamar Blue. Plates were read after 6 h.
SMILES,AC50,outcome
O=C1C2(Cl)C3(Cl)C4(Cl)C(Cl)(Cl)C5(Cl)C3(Cl)C1(Cl)C5(Cl)C24Cl (stereo not given),7.55 µM (active),
COC(=O)Cc1ccccc1,,inactive
O=c1[nH]c(=O)[nH]c(=O)[nH]1,,inactive
NC(=O)O,,inactive
COc1cc(-c2ccc(N)c(OC)c2)ccc1N,,inactive
CC(=O)[O][Hg][c]1ccccc1,1.25 µM (active),
Cn1sc(Cl)cc1=O,29.3 µM (active),
CC(C)(OO)c1ccccc1,,inactive
ClC(Cl)=C(Cl)C(Cl)=C(Cl)Cl,31 µM (active),
CC(C)c1ccc(CO)cc1,,inactive
COc1cc(OC)nc(NC(=O)NS(=O)(=O)c2ncccc2C(=O)N(C)C)n1,,inactive
O=[N+]([O-])c1ccc(O)c([N+](=O)[O-])c1,,inactive
O=C(OC1CCCCC1)c1ccccc1C(=O)OC1CCCCC1,20.9 µM (active),
BrCCBr,,inactive
C[C@]12CCC(=O)C[C@@H]1CC[C@@H]1[C@@H]2CC[C@]2(C)[C@@H](O)CC[C@@H]12,,inactive
CCOC(=O)/C=C(C)/C=C/C[C@@H](C)CCCC(C)C,33.3 µM (active),
CCSC(C)CC1CC(=O)C(C(CC)=NOC/C=C/Cl)=C(O)C1 (stereo not given),,inactive
ClCC(Cl)CCl,,inactive
CC(=O)OC(c1ccccc1)C(Cl)(Cl)Cl (stereo not given),17.6 µM (active),inactive
OCc1ccco1,,inactive

SMILES,AC50,outcome
CC(C)CCCCCCOC(=O)c1ccccc1C(=O)OCCCCCCC(C)C,,inactive
CCC(=O)C(CC(C)N(C)C)(c1ccccc1)c1ccccc1 (stereo not given),,inactive
CC12CC1(C)C(=O)N(c1cc(Cl)cc(Cl)c1)C2=O (stereo not given),,inactive
COP(=S)(OC)Oc1ccc(Sc2ccc(OP(=S)(OC)OC)cc2)cc1,31 µM (active),
Nc1ccc(-c2ccc(N)c(Cl)c2)cc1Cl,,inactive
CC1(C)Cc2cccc(O)c2O1,,inactive
C[C@@H]1C[C@@H]([C@H](O)CC2CC(=O)NC(=O)C2)C(=O)[C@@H](C)C1,5.63 µM (active),
COP(=S)(OC)Oc1ccc(S(=O)(=O)N(C)C)cc1,0.0677 µM (active),
O=C(O)CCC(F)(C(F)(F)F)C(F)(F)F,,inactive
COP(=S)(OC)Oc1c(Cl)cc(C)cc1Cl,0.108 µM (active),
O=C(Nc1ccc2[nH]ccc2c1)c1cc2cc(F)ccc2n1Cc1cccc(F)c1,7.97 µM (active),
CC(=O)C(Cl)C(=O)N(C)C (stereo not given),14.4 µM (active),
CCOP(=S)(OCC)SCSP(=S)(OCC)OCC,,inactive
CCOP(=S)(OCC)Oc1nc(Cl)c(Cl)cc1Cl,,inactive
CC(C)(c1ccccc1)c1ccc(O)c(C(C)(C)c2ccccc2)c1,11.1 µM (active),
Oc1c(I)cc(I)cc1I,,inactive
COC[C@H](C)N(C(=O)CCl)c1c(C)csc1C,,inactive
O=[N+]([O-])c1ccc2c3c(cccc13)CC2,,inactive
C=C(C)C(=O)[O][Sn]([CH2]CCC)([CH2]CCC)[CH2]CCC,0.148 µM (active),
